Data on seven molecules can be found in PubChem BioAssay.

Each structure is given as a SMILES string. For some of these results: Results with a measured potency or affinity are listed apart. The source made the active and inactive calls.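 The calls were made as follows, unless noted: active = hit in primary screen, with calcium signal over 5 SD above buffer well mean in both duplicates; inactive = the rest.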

The subject of test [1] is TRPC4 beta (transient receptor potential cation channel C4), mouse. The test is described as follows: activators of mouse TRPC4 channel, confirmation, cell-based, Fluo4 calcium, HEK293 TRPC4beta/mu-opioid, duplicates, 10 µM (AID 2426;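 active = fluorescence ratio normalized to control raised more than 50% in primary screen plus both repeat runs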;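 as to activation: percent rise of integrated ratio over buffer wells lacking compound which define 0%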). To be noted: Fluo4 calcium fluorescence, at 10 µM; hits give high values.
For test [2], the system named is transient receptor potential cation channel C4 beta (TRPC4), mouse. The test is described as follows: activators of mouse TRPC4 channel, confirmation, cell-based, second round, Fluo4, HEK293 TRPC4beta/mu-opioid, 1 µM (AID 2461;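 active = primary screen active and over 50% activation in each of two duplicate runs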;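 as to activation: 0% = wells without test compound as baseline of integrated fluorescence ratio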). Conditions: Fluo4 calcium fluorescence, at 1 µM; hits give high values.
For test [3], the system named is TRPC4 (transient receptor potential cation channel C4 beta), mouse. Briefly: positive allosteric modulators of mouse TRPC4, confirmation, cell-based, second round, Fluo-4, HEK293 TRPC4beta/mu-opioid, 1 µM (AID 2554;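 active = primary screen hit whose fluorescence ratio, in both repeats, exceeds the weak agonist control mean by 3 SD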). Conditions: DAMGO EC20, Fluo-4 calcium flux, at 1 µM; hits give high values.
Test [4] has as its system TRPC4 beta (transient receptor potential cation channel C4), mouse. Briefly: positive allosteric modulators of mouse TRPC4, confirmation, cell-based, Fluo-4, HEK293 TRPC4beta/mu-opioid (AID 2555;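 active = primary screen hit whose calcium fluorescence ratio, in both repeats, exceeds the weak agonist control mean by 3 SD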). To be noted: DAMGO EC20, Fluo-4 calcium flux, at 10 µM; hits give high values.
Test [5] concerns the target Short transient receptor potential channel 4 (Mus musculus) (UniProt Q9QUQ5). The test is described as follows: inhibitors of mouse TRPC4 channel, confirmation, cell-based, Fluo4, HEK293 TRPC4beta/mu-opioid (AID 2636;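 active = calcium signal cut by more than 3 SD below the full-agonist control yet still positive, in both repeats and the earlier primary screen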). Conditions: DAMGO, Fluo4 calcium flux, at 10 µM; hits give high values.
For test [6] the target is unchanged. The test is described as follows: inhibitors of mouse TRPC4 channel, confirmation, cell-based, second round, Fluo4, HEK293 TRPC4beta/mu-opioid, 1 µM (AID 2637;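 active = calcium signal ratio cut to more than 3 SD under the fully stimulated control mean yet still positive, in both repeats and the primary screen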). To be noted: Fluo4 calcium flux, DAMGO, at 1 µM; hits give high values.
Test [7] shares this target. The test is described as follows: TRPC4 positive allosteric modulators, dose response, cell-based, HEK293 TRPC4/mu-opioid, Fluo-4 calcium, EC20 DAMGO (AID 434941;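 active = earlier screen potentiator hit that boosts the TRPC4 ion channel at some dose, with a dose response; inactive = no potentiation, no dose response, or not a prior hit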;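 also: calcium entry triggered by an EC20 dose of DAMGO at the co-expressed mu-opioid receptor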).
The target is the same in test [8]. The test is described as follows: mouse TRPC4 channel inhibitors, dose response, cell-based, HEK293 TRPC4/mu-opioid, Fluo-4 calcium (AID 434942;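 active = primary screen inhibitor hit that blocks the TRPC4 channel at some tested dose, yielding a dose curve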).
Test [9] has as its target Short transient receptor potential channel 6 (Mus musculus) (UniProt Q61143). Briefly: inhibition of mouse TRPC6 channel, confirmation, selectivity assay for TRPC4 inhibitor project, cell-based, HEK293, membrane potential dye, duplicate (AID 434948;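 active = active in primary screen and both duplicates, each dropping signal beyond three positive-control SD with fluorescence still positive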). To be noted: HEK293 TRPC6, membrane potential dye fluorescence, at 10 µM, stimulated with maximal-effect acetylcholine; hits give high values.

Test [10] shares this target. The test is described as follows: activation of mouse TRPC6 channel, confirmation, selectivity assay for TRPC4 activator project, cell-based, HEK293, membrane potential dye, duplicate (AID 434950;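 active = membrane potential signal rise above negative control mean plus 3 SD in both duplicates, also active in the earlier TRPC4 screen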;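 as to activation: 0% = buffer only wells and 100% = acetylcholine maximal-effect wells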). Conditions: HEK293 TRPC6, membrane potential fluorescence, at 10 µM; hits give high values.
The target is the same in test [11]. Briefly: TRPC6 potentiation by TRPC4 potentiator hits, confirmation, selectivity assay for TRPC4 potentiator project, HEK293 cells, membrane potential dye, duplicate (AID 434952;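 active = compound raising the membrane signal above positive-control mean plus 3 SD in both repeats, and a primary screen hit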). To be noted: HEK293 TRPC6, membrane potential dye fluorescence, at 10 µM, maximal acetylcholine added after compound; hits give high values.
For test [12], the target named is Short transient receptor potential channel 4 (Mus musculus) (UniProt Q9QUQ5). The test is described as follows: calcium flux activators in TRPC4/5HT1a cells, counter-screen for TRPC4 activator project, cell-based, second counter screen, HEK293 TRPC4/5HT1a, Fluo-4 (AID 434977;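 active = calcium signal rise above buffer-control mean plus 5 SD in both duplicates, and also a hit in the primary screen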;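 as to activation: plate controls were assay buffer for no effect and maximal serotonin response for full effect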). Conditions: Fluo-4 calcium flux, at 10 µM; hits give high values.
Sequence of Short transient receptor potential channel 4 (Mus musculus) (Q9QUQ5 whole entry, looked up): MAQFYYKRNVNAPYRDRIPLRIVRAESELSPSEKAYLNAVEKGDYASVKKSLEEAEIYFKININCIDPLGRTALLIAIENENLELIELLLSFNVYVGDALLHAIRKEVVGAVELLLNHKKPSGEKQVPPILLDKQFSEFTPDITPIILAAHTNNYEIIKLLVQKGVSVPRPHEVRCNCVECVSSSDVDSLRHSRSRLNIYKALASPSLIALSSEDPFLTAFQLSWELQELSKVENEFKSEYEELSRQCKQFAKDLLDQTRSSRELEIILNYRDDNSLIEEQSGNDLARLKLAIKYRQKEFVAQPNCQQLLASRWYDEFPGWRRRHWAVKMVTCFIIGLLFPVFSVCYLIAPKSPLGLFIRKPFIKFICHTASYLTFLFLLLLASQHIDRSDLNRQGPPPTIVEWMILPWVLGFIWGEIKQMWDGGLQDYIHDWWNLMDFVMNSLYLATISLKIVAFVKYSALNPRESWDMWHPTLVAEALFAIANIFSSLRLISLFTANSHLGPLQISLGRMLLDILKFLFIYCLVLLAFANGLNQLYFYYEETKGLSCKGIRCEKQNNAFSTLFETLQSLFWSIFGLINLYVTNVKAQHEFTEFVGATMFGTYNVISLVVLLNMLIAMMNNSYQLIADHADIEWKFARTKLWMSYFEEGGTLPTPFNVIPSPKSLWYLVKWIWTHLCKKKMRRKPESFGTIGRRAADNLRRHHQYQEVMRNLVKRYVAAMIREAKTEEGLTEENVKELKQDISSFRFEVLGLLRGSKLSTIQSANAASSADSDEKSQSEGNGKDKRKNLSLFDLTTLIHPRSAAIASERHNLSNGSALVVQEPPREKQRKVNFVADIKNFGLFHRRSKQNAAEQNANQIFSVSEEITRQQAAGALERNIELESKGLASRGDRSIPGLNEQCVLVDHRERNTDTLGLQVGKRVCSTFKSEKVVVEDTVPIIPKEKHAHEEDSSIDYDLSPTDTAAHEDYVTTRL
Test [13] can be described thus: calcium flux inhibitors in TRPC4/5HT1a cells, confirmation, counter-screen for TRPC4 inhibitor project, cell-based, second counter screen, HEK293 TRPC4/5HT1a, Fluo-4 (AID 434978;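 active = primary screen active whose calcium signal fell more than 3 SD beyond the full-serotonin control mean in both duplicate plates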;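 also: serotonin given first at submaximal then at maximal dose after compound preincubation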). To be noted: Fluo-4 calcium flux, at 10 µM, serotonin added to trigger calcium flux; hits give high values.
Test [14] concerns TRPC4 (mouse), co-expressed with 5HT1a in HEK293. The test is described as follows: calcium flux potentiators in TRPC4/5HT1a cells, confirmation, counter-screen for TRPC4 potentiator project, cell-based, second counter screen, HEK293 TRPC4/5HT1a, Fluo-4 (AID 434979;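 active = signal rise over 3 SD above mean of control wells given weak agonist, in both repeats and first screen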). To be noted: Fluo-4 calcium flux, at 10 µM, serotonin added at its EC20 dose; hits give high values.
Test [15] in a line: calcium flux activation in mu-opioid HEK293 cells, confirmation, counter-screen for TRPC4 activator project, cell-based, HEK293 mu-opioid receptor line (AID 449723).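 Also: counter screen cells carry the mu-opioid receptor alone and lack TRPC4.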 Conditions: Fluo-4 calcium fluorescence, at 10 µM; hits give high values.
Test [16] can be described thus: calcium flux enhancement in mu-opioid HEK293 cells, confirmation, counter-screen for TRPC4 allosteric potentiator project, cell-based, HEK293 mu-opioid receptor line (AID 449724;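 active = calcium signal rise more than 3 SD above the low-dose agonist control mean, in both duplicate plates and the primary screen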;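 also: HEK293 cells carrying mu-opioid receptor only with no TRPC4 channel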). To be noted: Fluo-4 calcium flux, at 10 µM, compound added before EC20 DAMGO stimulus; hits give high values.
Test [17] is described as follows: thallium flux activation in parental CHO cells, counter-screen for KCNQ1 potentiator project (AID 493006;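 active = duplicate-averaged activation above buffer control mean plus 5 SD of those controls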;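 as to activation: fluorescence ratio of max minus min over baseline after K+ and Tl+ depolarization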). To be noted: parental CHO-K1 cells, FluxOR thallium flux, at 10 µM; hits give high values.
The target of test [18] is Potassium voltage-gated channel subfamily KQT member 1 (Homo sapiens) (UniProt P51787). Briefly: KCNQ1 potassium channel potentiators, confirmation, FluxOR thallium flux, CHO cells, duplicates (AID 493007;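 active = potentiation averaged over duplicate wells exceeding buffer-only control mean by more than 3 SD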;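 as to outcome: cells depolarized by a potassium plus thallium sulfate stimulus after compound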;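 as to potentiation: 0% = buffer-only wells and 100% = R-L3 activator control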). To be noted: KCNQ1 cell line, FluxOR thallium flux fluorescence, at 10 µM; hits give high values, % of reference activator effect, buffer zero.
Sequence of Potassium voltage-gated channel subfamily KQT member 1 (Homo sapiens) (P51787 whole entry, looked up): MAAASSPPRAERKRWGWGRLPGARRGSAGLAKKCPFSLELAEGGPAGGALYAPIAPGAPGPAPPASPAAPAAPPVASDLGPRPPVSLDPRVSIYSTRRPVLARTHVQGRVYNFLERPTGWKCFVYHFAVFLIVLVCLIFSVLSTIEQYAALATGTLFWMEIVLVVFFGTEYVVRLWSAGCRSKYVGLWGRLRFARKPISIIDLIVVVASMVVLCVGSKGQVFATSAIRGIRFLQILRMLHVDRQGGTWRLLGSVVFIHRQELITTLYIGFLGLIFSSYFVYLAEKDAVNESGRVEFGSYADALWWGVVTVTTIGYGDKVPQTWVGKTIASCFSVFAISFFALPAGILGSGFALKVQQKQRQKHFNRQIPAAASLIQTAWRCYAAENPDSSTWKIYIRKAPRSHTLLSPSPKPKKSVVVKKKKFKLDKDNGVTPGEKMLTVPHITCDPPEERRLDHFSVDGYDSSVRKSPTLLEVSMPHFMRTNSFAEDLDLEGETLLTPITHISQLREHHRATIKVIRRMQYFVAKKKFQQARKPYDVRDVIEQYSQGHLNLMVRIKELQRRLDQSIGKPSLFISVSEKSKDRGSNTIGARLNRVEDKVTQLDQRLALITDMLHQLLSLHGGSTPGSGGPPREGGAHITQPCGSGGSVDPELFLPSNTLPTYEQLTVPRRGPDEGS
For test [19], the target named is Potassium voltage-gated channel subfamily KQT member 2 (Rattus norvegicus) (UniProt O88943). Briefly: rat KCNQ2 channel potentiation, selectivity assay for KCNQ1 potentiator project, KCNQ2-CHO-K1 cells (AID 493009;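 active = mean duplicate potentiation above the buffer control mean plus 5 SD of buffer wells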;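 also: assay conditions were tuned for KCNQ1 rather than KCNQ2 modulators; signal is max minus min fluorescence divided by baseline after thallium stimulus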). Conditions: FluxOR thallium flux fluorescence, at 10 µM; hits give high values, scaled: buffer 0, activator control 100.
Sequence of Potassium voltage-gated channel subfamily KQT member 2 (Rattus norvegicus) (O88943 whole entry, looked up): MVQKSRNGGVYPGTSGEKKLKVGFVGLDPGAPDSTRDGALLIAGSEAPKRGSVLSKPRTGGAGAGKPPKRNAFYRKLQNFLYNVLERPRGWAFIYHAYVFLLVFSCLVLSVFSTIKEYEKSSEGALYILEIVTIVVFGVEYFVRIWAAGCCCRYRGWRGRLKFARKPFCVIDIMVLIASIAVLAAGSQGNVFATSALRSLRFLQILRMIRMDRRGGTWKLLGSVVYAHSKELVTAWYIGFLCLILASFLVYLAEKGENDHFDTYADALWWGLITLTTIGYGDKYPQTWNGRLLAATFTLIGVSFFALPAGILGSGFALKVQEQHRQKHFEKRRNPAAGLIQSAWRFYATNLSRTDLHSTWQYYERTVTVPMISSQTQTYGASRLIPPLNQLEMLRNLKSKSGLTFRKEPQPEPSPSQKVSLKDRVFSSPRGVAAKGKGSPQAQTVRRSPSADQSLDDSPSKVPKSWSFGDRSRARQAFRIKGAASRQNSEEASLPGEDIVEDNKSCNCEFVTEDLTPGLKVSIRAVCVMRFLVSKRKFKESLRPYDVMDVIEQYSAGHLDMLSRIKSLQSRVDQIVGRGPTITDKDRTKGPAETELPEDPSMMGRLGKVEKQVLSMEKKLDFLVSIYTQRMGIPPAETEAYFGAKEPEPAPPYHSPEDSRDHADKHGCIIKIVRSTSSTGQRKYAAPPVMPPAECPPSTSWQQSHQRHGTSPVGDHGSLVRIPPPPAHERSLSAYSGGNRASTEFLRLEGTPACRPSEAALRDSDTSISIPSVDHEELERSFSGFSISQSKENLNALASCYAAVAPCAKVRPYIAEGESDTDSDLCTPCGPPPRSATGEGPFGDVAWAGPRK
The target in test [20] is Potassium voltage-gated channel subfamily KQT member 1 (Homo sapiens) (UniProt P51787). The test is described as follows: KCNQ1 channel current potentiators, confirmation, orthogonal assay for KCNQ1 potentiator project, IonWorks patch clamp, KCNQ1-CHO cells (AID 493184;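 active = current rise at least 3 SD above the untreated control mean in each of two repeat wells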). To be noted: automated patch clamp current, at 10 µM; hits give high values.

Sequence of Short transient receptor potential channel 6 (Mus musculus) (Q61143 whole entry, looked up): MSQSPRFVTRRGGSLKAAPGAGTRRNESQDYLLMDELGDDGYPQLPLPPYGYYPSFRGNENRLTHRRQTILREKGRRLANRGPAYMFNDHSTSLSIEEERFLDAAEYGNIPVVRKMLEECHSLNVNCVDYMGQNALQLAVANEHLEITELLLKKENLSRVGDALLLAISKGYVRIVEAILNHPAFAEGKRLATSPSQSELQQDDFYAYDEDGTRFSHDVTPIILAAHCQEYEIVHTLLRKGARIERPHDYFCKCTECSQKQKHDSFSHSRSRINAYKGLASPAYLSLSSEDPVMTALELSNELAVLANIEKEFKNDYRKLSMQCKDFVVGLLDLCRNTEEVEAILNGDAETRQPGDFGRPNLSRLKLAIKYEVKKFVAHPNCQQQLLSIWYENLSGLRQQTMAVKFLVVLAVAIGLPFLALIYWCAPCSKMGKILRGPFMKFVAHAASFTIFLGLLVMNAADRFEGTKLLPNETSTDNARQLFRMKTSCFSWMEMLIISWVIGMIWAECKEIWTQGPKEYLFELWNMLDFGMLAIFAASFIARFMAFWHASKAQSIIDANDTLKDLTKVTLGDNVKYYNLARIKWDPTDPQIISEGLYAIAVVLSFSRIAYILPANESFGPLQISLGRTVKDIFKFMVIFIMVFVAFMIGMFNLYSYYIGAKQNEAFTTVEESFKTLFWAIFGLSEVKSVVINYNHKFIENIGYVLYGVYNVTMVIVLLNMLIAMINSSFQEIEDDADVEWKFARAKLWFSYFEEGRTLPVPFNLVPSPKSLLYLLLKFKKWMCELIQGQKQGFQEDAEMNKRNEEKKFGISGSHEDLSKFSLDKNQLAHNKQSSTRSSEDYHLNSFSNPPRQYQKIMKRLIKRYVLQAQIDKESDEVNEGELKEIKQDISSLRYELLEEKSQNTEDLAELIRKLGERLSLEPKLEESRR

Regarding `Cc1ccc(C(=O)NNC(=S)NC(=O)c2ccccc2)cc1`, the activation in test [1] was 239% (active); in [10] it was 27% (active); in test [12], 133% (active); in test [15], 77.1% (active); in [17], 188% (active). The outcome in [2], in test [3], in test [4], in [5], in test [6] and in test [7] was inactive. Moreover, the outcome in test [8], in test [9], in [11], in [13], in test [14] and in [16] was inactive. The outcome in test [20] was inactive. Further, the potentiation was 156% (active) in [18] and 300% (active) in test [19].
`OCCN1CCN(Cc2cc(Br)cc(Br)c2O)CC1`: the activation in test [1] is 199% (active); in [2], 170% (active); in test [10] it was 32% (active); in test [12] it was 85.4% (active). Moreover, the result in test [3], in test [4], in [5], in [6], in test [7] and in [8] was inactive. Moreover, the molecule was classed as inactive in [9], in test [11], in test [13], in test [14], in test [15] and in test [16]. For the same molecule, the outcome in test [17], in [18], in [19] and in [20] was inactive.
As to `CCCOc1ccc(C(=O)NC(=S)NNC(=O)c2c(-c3ccccc3)noc2C)cc1`, the values for the activation in test [1], in test [12] and in [15] were 107% (active), 92.6% (active) and 39.4% (active), respectively. For the same molecule, the outcome in test [2], in test [3], in test [4], in test [5], in test [6] and in test [7] was inactive. The outcome in test [8], in test [9], in [10], in [11], in test [13] and in [14] was inactive. In addition, the result in test [16], in test [17], in [19] and in test [20] was inactive. Also, in test [18], the potentiation was 28.5% (active).
Consider `CSCCC(NS(=O)(=O)c1ccc2c(c1)c(=O)n(C)c(=O)n2C)C(=O)NC1CCN(Cc2ccccc2)CC1` (centres undefined), for which the result in test [1], in test [2], in test [3], in test [4], in [5] and in [6] was inactive. Besides, the result in test [7], in test [8], in test [9], in test [10], in [11] and in [13] was inactive. For the same molecule, the outcome in [14], in [15] and in [16] was inactive. Besides, in test [12], the activation was 8.04% (active).
Take `CN(CCc1ccccn1)C(=O)CC1C(=O)NCCN1Cc1ccccc1C(F)(F)F` (centres undefined): the activation in test [1] was 178% (active); in [12], 50.4% (active). Also, the outcome in [2], in [3], in test [4], in test [5], in test [6] and in test [7] was inactive. The outcome in test [8], in test [9], in test [10], in test [11], in test [13] and in test [14] was inactive. Besides, the result in [15] and in [16] was inactive.
On to `O=C(NCCc1ccccn1)c1ccc(OC2CCN(CCc3ccccc3)CC2)cc1`, for which the activation is 76% (active) in test [1] and 44.5% (active) in test [10]. Also, the outcome in [2], in [3], in test [4], in [5], in test [6] and in test [7] was inactive. Further, the result in test [8], in [9], in test [11], in [12], in test [13] and in test [14] was inactive. The outcome in [15] and in test [16] was inactive.
With `CCCN(CCC)CCCNC(=O)C1CCN(S(=O)(=O)c2cccc3nsnc23)CC1`, the activation was 145% (active) in [1], 95% (active) in test [2] and 54.7% (active) in test [12]. Moreover, the outcome in test [3], in [4], in [5], in test [6], in [7] and in [8] was inactive. Moreover, the call in test [9], in test [10], in test [11], in test [13], in test [14] and in test [15] was inactive. In addition, the outcome in test [16] was inactive.
